# Laboratory results reported in PubChem BioAssay (NCI).
# Where “and” joins values, the source holds several entries; their conditions need not be identical. Equal entries are not always repeated. The panel holds about 83,000 compounds, 20% with a hit somewhere; the sample as a whole holds those more often.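 Percent growth is the endpoint: 0 to 100 indicates growth inhibition (40 means 60% inhibition), 0 means no net growth, and negative values indicate cell death.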 Calls of active or inactive are those of the source. The calls were made as follows: active = growth percent below 10; inactive = the rest.
# System: HL-60(TB) leukemia
# Assay: NCI-60 one-dose screen, 48 h (100 = growth as untreated, 0 = no growth, -100 = all killed)
# Conditions: 10 µM unless noted
row,SMILES,growth
1,CN1CCN(CCCOc2ccc3nc(Nc4ccc(C(F)(F)F)c(Cl)c4)ccc3c2)CC1,12.5% (inactive)
2,O=[N+]([O-])c1cc(S(=O)(=O)c2ccc(F)c([N+](=O)[O-])c2)ccc1F,59.9% (inactive)
3,Oc1ccc(Cc2ccccc2Cl)c(O)c1,97.4% (inactive)
4,CC(C)N1C(=O)/C(=C2\SC(=S)N(C(C)C)C2=O)SC1=S,100% (inactive)
5,Oc1nc(NCCc2ccccc2)sc1/C=C1\C=Nc2ncccc21,-6.57% (active) and 6.77% (active)
6,NC(=O)c1ccc[n+]([C@@H]2O[C@H](COP(=O)([O-])OP(=O)(O)OC[C@H]3O[C@@H](n4cnc5c(N)ncnc54)[C@H](O)[C@@H]3O)[C@@H](O)[C@H]2O)c1,109% (inactive)
7,c1ccc(-c2cn3ccnc3c(-c3ccc4ncn(C5CCCCC5)c4c3)n2)cc1,32.9% (inactive)
8,Cc1ccc(NC(=O)CN2CCOCC2)cc1Cl,74.2% (inactive)
9,Nc1nc(=S)c2ncn(C3OC(COP(=O)(O)O)C(O)C3O)c2[nH]1 (stereo unspecified),16.3% (inactive)
10,O=C(OCc1ccc2c(Br)cc(Br)c(O)c2n1)c1cc2ccccc2[nH]1,-46.1% (active)
11,N#CC1(Nc2ccc3c4c(cccc24)CC3)CCCCC1,72.2% (inactive)
12,Cc1nc2ccc(-n3ncc(C(=O)c4cc5ccccc5[nH]4)c3N)cc2[nH]1,36.5% (inactive)
13,COC1=CC(=O)c2nc(Cl)ccc2C1=O,-30.1% (active)
14,O=c1c2c(c3ccccc3n1-c1ccccc1)NC(=S)NC2c1ccccc1 (stereo unspecified),44.3% (inactive)
15,CN1CCN(Cn2nc(-c3cc(F)c(Cl)cc3Cl)n(/N=C/c3ccc(N(C)C)cc3)c2=S)CC1,83.1% (inactive)
16,O=C(Nc1ccc(F)cc1)c1ccccc1,97.5% (inactive)
17,Cn1cnc2c(F)c(Nc3ccc(Br)cc3F)c(C(=O)NOCCO)cc21,16.6% (inactive)
18,Nc1nc(-c2cc3ccccc3o2)cc(=O)c(=O)[nH]1,107% (inactive)

row,SMILES,growth
1,Oc1ccc(O)c(-[n+]2ccccc2)c1,101% (inactive)
2,COc1ccc(Cn2c(Br)c3c(c2Br)-c2nc(NC(=O)c4ccc(OC)cc4)sc2CC3)cc1,75.9% (inactive)
3,Nc1ccccc1Nc1ccccc1,23.5% (inactive) and 11.2% (inactive)
4,C=C(C)[C@@H]1CC[C@@]2(C(=O)O)CC[C@]3(C)C(CCC4[C@@]5(C)CCC(OS(=O)(=O)c6ccccc6)C(C)(C)C5CC[C@]43C)C12 (stereo partly specified),21.4% (inactive)
5,COc1cc(-c2nn(-c3cccc(NC(=O)NCCNC(=O)c4ccccc4)c3)cc2-c2ccncc2)ccc1Cl,-8.76% (active)
6,N#Cc1c(-c2cccs2)cc(-c2cccnc2)[nH]c1=O,97.6% (inactive)
7,CCCNC(=S)N/N=C(\C)c1ccccn1,-8.41% (active)
8,COc1cc(N=C2C(=O)N(Cc3ccccc3)c3ccccc32)cc(OC)c1OC,69.9% (inactive)
9,CCN(CC)CCCC(C)Nc1cnc(C(=O)Nc2cc(F)cc3cccnc23)cn1 (stereo unspecified),85.5% (inactive) and 5.69% (active)
10,O=S(=O)(NCCCNc1nccc(-c2c(-c3ccc(F)c(O)c3)nc3sccn23)n1)c1ccccc1,69.8% (inactive)
11,CN1C(=O)N(C)C2C1NN=c1s/c(=C\c3cccnc3)c(=O)n12 (stereo unspecified),82.7% (inactive)
12,CCNc1cc(-c2cccc(OC(F)(F)F)c2)nc2ccc(N3CCCC3)cc12,-47.1% (active)
13,Cc1ccn2cc(Cc3cc(=O)oc4c3ccc3ccccc34)c(=O)nc2c1,86.1% (inactive)
14,O=C(NCCCN1CCOCC1)c1cccc(N2C(=O)/C(=C/c3ccc(F)cc3)SC2=S)c1,99.6% (inactive)
15,O=[N+]([O-])c1ccccc1N(S(=O)(=O)c1ccccc1)S(=O)(=O)c1ccccc1,5.52% (active) and 108% (inactive)
16,CO[C@H](C(=O)[C@@H](O)[C@@H](C)O)[C@@H]1Cc2cc3cc(OC4CC(OC5CC(O)C(O)C(C)O5)C(O)C(C)O4)c(C)c(O)c3c(O)c2C(=O)[C@H]1OC1CC(OC2CC(OC3CC(C)(O)C(O)C(C)O3)C(O)C(C)O2)C(O)C(C)O1 (stereo partly specified),3.88% (active)
17,CCN(CC)CCCC(C)N(Cc1ccccc1)CC(O)c1ccc(Cl)cc1 (stereo unspecified),101% (inactive) and 106% (inactive)
18,Nc1c(C(=O)Nc2cccc(Br)c2)sc2nc3c(cc12)C(O)CCC3 (stereo unspecified),-2.37% (active)
